PubChem BioAssay (NCI)
About 83,000 compounds went through this panel and 20% of them were active in at least one assay; those are over-represented in the sample as a whole.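 Single-dose data. Exposure time 48 hours. Values below 10 considered active.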 A number with no mark means an inactive call. The source made the active and inactive calls.

Tests used:
Test in all cases: NCI-60 one-dose screen, 48 h (100 = growth as untreated, 0 = no growth, -100 = all killed)
Conditions in all cases: 10 µM unless noted
[1] = test system: NCI-H23 lung
[2] = test system: NCI-H226 lung
[3] = test system: NCI-H322M lung
[4] = test system: HOP-62 NSCLC
[5] = test system: NCI-H460 lung
[6] = test system: HOP-92 NSCLC
[7] = test system: A549/ATCC NSCLC
[8] = test system: 786-0 renal
[9] = test system: COLO 205 colon
[10] = test system: DU-145 prostate
[11] = test system: K-562 leukemia
[12] = test system: MALME-3M melanoma
[13] = test system: MDA-MB-231 breast
[14] = test system: RXF 393 renal
[15] = test system: SF-268 CNS
[16] = test system: SF-295 CNS
[17] = test system: SF-539 CNS
[18] = test system: UACC-257 melanoma
[19] = test system: M14 melanoma

Row | SMILES | growth [1] | growth [2] | growth [3] | growth [4] | growth [5] | growth [6] | growth [7] | growth [8] | growth [9] | growth [10] | growth [11] | growth [12] | growth [13] | growth [14] | growth [15] | growth [16] | growth [17] | growth [18] | growth [19]
1 | O=C(O)c1cc([N+](=O)[O-])ccc1Br | 105% | 97.8% | 94.1% | 109% | 105% | 91.4% | 101% | 102% | 115% | 106% | 100% | 102% | 101% | 110% | 102% | 97.2% | 94.8% | 102% | 98.3%
2 | NNC(=O)c1ccc(C(=O)NN)cc1 | 101% | 97.6% | 102% | 115% | 104% | 104% | 100% | 114% | 138% | 109% | 112% | 98% | 117% | 111% | 106% | 106% | 115% | 94.6% | 114%
3 | Cc1ccccc1-n1nnc(C(=O)Nc2nc3ccc(F)cc3s2)c1C | 55.7% | 48.4% | 71.2% | 86% | 65.7% | 55.7% | 64.5% | 76.2% | 80.5% | 66.9% | 35.3% | 50.6% | 82% | 65.6% | 73% | 60.5% | 79.9% | 55.7% | 49.3%
4 | COc1cc(-c2cc(-c3ccc(Nc4ncnc5cc(Cl)ccc45)cc3)nc(N3CCCCC3)n2)cc(OC)c1OC | 102% | 99.3% | 95.5% | 84.7% | 94.7% | 92% | 84.7% | 98.9% | 110% | 102% | 92.3% | 95.1% | 92% | 106% | 88.4% | 104% | 93.6% | 111% | 106%
5 | C#CCOc1ccc(C2=NN(CC3CC3)C3N=C(Cl)c4ncn(CC5CC5)c4N23)cc1OCC#C (centres undefined) | 85.7% | 76.4% | 76.1% | 83.8% | 69.6% | 61.7% | 71.4% | 93.6% | 78.9% | 69% | 48.6% | 83.5% | 87.5% | 51.2% | 96.8% | 88% | 90% | 98.8% | 74.3%
6 | CCCCCCSc1ncnc2nc[nH]c12 | 92.4% | 85.5% | 99.9% | 95.6% | 94.5% | 68.3% | 96.1% | 89.7% | 95.2% | 95% | 70.7% | 102% | 96.8% | 78.1% | 96.3% | 88.8% | 87.4% | 91.4% | 97%
7 | NC(=O)CC1C=CCC1 (centres undefined) | 94.5% | 99.4% | 108% | 103% | 101% | 106% | 80.1% | 96.5% | 114% | 102% | 96% | 97.8% | 102% | 111% | 102% | 98.3% | 93.3% | 90.4% | 102%
8 | CCN(CC)CCS(=O)(=O)CCNc1ccnc2cc(Cl)ccc12 | -18.4% (active) | 30.1% | 56.8% | 22.5% | 2.87% (active) | 26.4% | 71.9% | 10.2% | -44.5% (active) | -24% (active) | 7.87% (active) | 1.04% (active) | -2.95% (active) | -17.2% (active) | 4.55% (active) | 25.9% | -2.68% (active) | 59% | -10.5% (active)
9 | COc1ccc2nc3ccccc3c(NCCNCCO)c2c1 | -40.3% (active) | -10.8% (active) | -25% (active) | -6.96% (active) | -41.3% (active) | -10.7% (active) | -27% (active) | 3.89% (active) | -75.3% (active) | -31.2% (active) | 18.9% | -65.5% (active) | -18.9% (active) | -63% (active) | -27.9% (active) | -18.4% (active) | -11.1% (active) | -50% (active) | -87.3% (active)
10 | Cc1ccc(NC(=O)N[C@@H](Cc2cc(F)cc(F)c2)C(=O)N[C@@H]2C(=O)N3CCC[C@H]3C(=O)N3CCOC[C@H]3C(=O)N[C@@H](C)C(=O)N3C[C@H](C)C[C@H]3C(=O)O[C@H]2C)cc1 | 33.5% | 30.5% | 62.2% | 26.7% | 26.4% | 39.4% | 27.3% | 34.1% | 10% (active) | 31.2% | 17.2% | 33.6% | 9.97% (active) | 36.9% | 28.5% | 12.7% | 47.6% | 20.9% | 26.9%
11 | O=C(Nc1cccc(F)c1)c1cc(=O)[nH]c2cc(Br)ccc12 | 72.5% | 54.7% | 53.8% | 50.9% | 21.9% | 47.4% | 40.3% | 69.7% | 20.4% | 74.2% | 21.3% | 52.8% | 72.2% | 56.1% | 60.8% | 38.9% | 47.6% | 57% | 29.5%
12 | Cc1cccc(/C=C2\N=C(c3ccccc3)N(c3ccc(S(N)(=O)=O)cc3)C2=O)c1 | 90% | 110% | 97.5% | 83.5% | 93.2% | 105% | 75.7% | 95.2% | 104% | 97% | 90.9% | 82.7% | 96.7% | 102% | 91.4% | 86.5% | 72.2% | 94.4% | 107%
13 | CCCCOC(=O)c1cccc([N+](=O)[O-])c1 | 101% | 104% | 106% | 109% | 107% | 99.8% | 107% | 112% | 115% | 117% | 144% | 117% | 121% | 111% | 110% | 101% | 105% | 93.6% | 105%
14 | Cc1ccc(S(=O)(=O)Nc2ccccc2)cc1N | 90.8% | 95.6% | 97% | 86.2% | 99.5% | 75.2% | 81.3% | 99.8% | 119% | 108% | 78.3% | 133% | 83.9% | 94.5% | 94.8% | 119% | 106% | 92.3% | 96.2%
15 | CSc1nc2sc3cc(Cl)c(Cl)cc3n2c(=N)c1C#N | 84.8% | 95% | 104% | 94.7% | 98.7% | 98.9% | 106% | 102% | 122% | 107% | 116% | 101% | 83.7% | 149% | 104% | 99% | 91.3% | 99.8% | 94.3%
16 | CCOC(=O)C(C(C)=O)c1nc2sc3cc(Cl)c(Cl)cc3n2c(=O)c1C#N (centres undefined) | 94.7% | 95.3% | 114% | 109% | 92.7% | 76.8% | 108% | 114% | 108% | 109% | 92% | 95.5% | 87.2% | 179% | 103% | 103% | 86.2% | 118% | 104%
